Sampled rows, rich in hits. Any-hit rate of the full collection: about 27%.
CYP2C9 inh – inhibitors of human CYP2C9; P11712; actives 20% (n = 96,000); inhibition, % at 5 µM; CYP2C9 Supersomes, luciferin-H conversion, luminescence;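 active means blocking of liver enzyme CYP2C9 beyond about 50% at 5 µM, limit read from the data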
CYP2C19 inh – human CYP2C19 inhibition | inhibition, % at 5 µM | CYP2C19 Supersomes, luciferin-H EGE luminescence, 30 min | AID 778 | actives 21% (n = 96,000) | P33261;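 active means CYP2C19 inhibition above a set limit at 5 µM in the primary screen, cut at about 50% in these data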
CYP2C19 act – increases human CYP2C19 enzyme activity; P33261; recombinant CYP2C19, luciferin-H EGE luminescence; active compounds read high; 0 = fully inhibited enzyme, 1 = untreated enzyme; activation factor at 5 µM; 96,000 tested, under 10 active;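 active means activation factor of at least 2 at 5 µM in the primary screen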
CYP2C9 act – CYP2C9 (human) activation; activation factor at 5 µM; AID 1024; P11712; recombinant CYP2C9, luciferin-H conversion, luminescence; active compounds read high; factor 1 = untreated enzyme, 0 = blocked; actives 1.4% (n = 96,000);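 active means activation factor of 2 or more for CYP2C9 at a 5 µM dose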
EphB4 antag – blocks human EphB4 binding to ephrin-B2. EphB4 LBD / TNYL-RAW-Alexa532 peptide, fluorescence polarization. inhibition, % at 7 µM. actives 0.15% (n = 97,000);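 active means inhibition above the screen-wide mean inhibition plus 3 SD, cut at about 15% in these data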
Target sequence (P54760 whole entry, looked up, the tested form may be a part): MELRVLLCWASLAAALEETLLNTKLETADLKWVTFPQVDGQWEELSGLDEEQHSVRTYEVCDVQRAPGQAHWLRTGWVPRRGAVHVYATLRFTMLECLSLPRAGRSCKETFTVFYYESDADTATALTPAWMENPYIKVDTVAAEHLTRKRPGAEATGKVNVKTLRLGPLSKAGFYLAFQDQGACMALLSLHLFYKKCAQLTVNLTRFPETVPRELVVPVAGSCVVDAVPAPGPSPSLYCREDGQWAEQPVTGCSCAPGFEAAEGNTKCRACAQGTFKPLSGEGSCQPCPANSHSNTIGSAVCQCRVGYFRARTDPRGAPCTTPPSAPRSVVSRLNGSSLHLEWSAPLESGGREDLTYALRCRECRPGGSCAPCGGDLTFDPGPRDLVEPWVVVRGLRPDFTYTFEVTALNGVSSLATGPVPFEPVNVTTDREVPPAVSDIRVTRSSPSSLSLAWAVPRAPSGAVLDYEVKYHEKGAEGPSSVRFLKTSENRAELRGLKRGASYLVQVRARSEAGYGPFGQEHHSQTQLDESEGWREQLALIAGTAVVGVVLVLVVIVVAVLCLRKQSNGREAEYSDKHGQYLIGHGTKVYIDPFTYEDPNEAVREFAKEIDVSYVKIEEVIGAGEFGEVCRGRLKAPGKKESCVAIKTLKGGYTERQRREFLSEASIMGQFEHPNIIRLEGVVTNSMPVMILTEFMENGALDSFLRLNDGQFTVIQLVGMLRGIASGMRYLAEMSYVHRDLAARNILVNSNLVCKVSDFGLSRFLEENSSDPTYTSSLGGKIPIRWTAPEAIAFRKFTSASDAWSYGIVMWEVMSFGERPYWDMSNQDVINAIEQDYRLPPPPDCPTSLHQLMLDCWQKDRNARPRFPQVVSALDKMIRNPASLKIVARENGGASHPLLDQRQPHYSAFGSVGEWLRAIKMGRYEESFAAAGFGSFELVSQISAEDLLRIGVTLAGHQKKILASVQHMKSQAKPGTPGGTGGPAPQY
Each line names hits and unclear results; the compound was inactive in the other large screens.

O=C(N1CCN=C1SCc1cccnc1)C12CC3CC(CC(C3)C1)C2	CYP2C19 inh 83
COC(=O)c1cc(Br)ccc1-c1ccc(/C=N/n2nnnc2N)o1	CYP2C19 inh 55.6
CCSc1nnc(-c2cccc(S(=O)(=O)N(CC)CC)c2)n1Cc1ccccc1	CYP2C9 inh 76, CYP2C19 inh 90
Cc1ccc(C(=O)Nc2ccc3cn[nH]c3c2)cc1S(=O)(=O)N1CCCCC1	CYP2C9 inh 91.9
O=C(CCOc1ccccc1)NCC(c1ccco1)N1CCCCC1 (stereo not drawn)	CYP2C19 inh 66
CC1(C)Cc2ccccc2C(c2cc3ccccc3oc2=O)=N1	none (no result: CYP2C9 inh, CYP2C19 inh, CYP2C19 act, CYP2C9 act)
O=C(COc1ccccc1Cl)N1CCCC1	none
Cn1ccnc1C(O)c1cc(C(C)(C)C)c(O)c(C(C)(C)C)c1 (stereo not drawn)	CYP2C9 inh 76.4
COc1ccc(C)cc1NC(=O)CSc1nnc(-c2ccccn2)n1Cc1ccco1	none
CCOC(=O)c1[nH]c2c(c1C)C(=O)CC(c1ccc(OC)c(OC)c1)C2 (stereo not drawn)	CYP2C9 inh 81.4
CCC(=O)NS(=O)(=O)c1cccnc1Nc1ccccc1Cl	CYP2C9 inh 69
CCCCNc1nc2ccccc2n1CC(=O)N1CCc2ccccc2C1	CYP2C19 inh 58.4
CN(c1cccc(Cl)c1)S(=O)(=O)c1cccc(C(=O)NC2=NCCS2)c1	CYP2C9 inh 81.8, CYP2C19 inh 73.8
COc1ccc(-n2c(Cc3cccn3C)nnc2SCC(=O)Nc2ccc(C(C)=O)cc2)cc1	none
CCn1c(C)nc2cc(S(=O)(=O)N3CCCCC3)ccc21	none (no result: EphB4 antag)
CCOc1ccccc1C(=O)Nc1ccccc1O	CYP2C9 act 5.7
CCCc1cc(=O)[nH]c(SCCOC(=O)c2ccccc2)n1	CYP2C9 inh 71, CYP2C19 inh 54
CCOc1cccc(-c2nnc3sc(-c4ccc(C)cc4)nn23)c1	none (no result: EphB4 antag)
Cc1onc(-c2ccccc2)c1-c1n[nH]c(=S)n1-c1ccccc1Cl	none
CN1C(=O)/C(=C/c2ccccc2OCc2cccc(F)c2)NC1=S	CYP2C9 inh 65.3
Cn1c(SCC(=O)NCc2ccc3c(c2)OCO3)nnc1-c1cc2ccccc2cc1O	none (no result: CYP2C9 inh, CYP2C19 inh, CYP2C19 act, CYP2C9 act)
Cn1c(=O)[nH]c(=O)c2c1nc(CN1CCN(c3cccc(Cl)c3)CC1)n2Cc1ccccc1Cl	CYP2C9 inh 73.4 (no result: EphB4 antag)
CC1CCc2c(sc3nc(SCC(=O)NCc4ccco4)nc(N)c23)C1 (stereo not drawn)	CYP2C9 inh 60.8
Cc1ccc2oc(=O)c3cc(C(=O)NCCN4CCN(C)CC4)sc3c2c1	none (no result: EphB4 antag)
O=C(Nc1nccs1)C1CCCN(S(=O)(=O)c2cccc3cccnc23)C1 (stereo not drawn)	none
Cc1ccc(CNC(=O)C2CCCN(S(=O)(=O)c3cccnc3)C2)cc1 (stereo not drawn)	none
O=C1CSC(c2ccc(F)cc2)N1c1nnc(C23CC4CC(CC(C4)C2)C3)s1 (stereo not drawn)	none
Cc1cc(OCc2nn[nH]n2)c2c(-c3ccccc3)cc(=O)oc2c1	CYP2C9 inh 70.6
O=C(CSc1nc(-c2ccc(F)cc2)cs1)NC(=O)NCc1ccco1	none
COc1ccc(OC)c(NC(=O)CCNS(=O)(=O)c2cccs2)c1	none (no result: CYP2C9 inh, CYP2C19 inh, CYP2C19 act, CYP2C9 act)
O=C(c1ncc[nH]1)c1ccccc1C(=O)N1CCOCC1	none
Cc1ccc2c(c1)CCCN2C(=O)C1CCCO1 (stereo not drawn)	none
COc1ccccc1-c1cc(C(F)(F)F)nc(S(=O)(=O)CCCC(=O)N2CCCCC2C)n1 (stereo not drawn)	none
COC(=O)c1ccc(Cn2cnc3c(cnn3-c3ccc(F)cc3)c2=O)o1	CYP2C9 inh 50.4
COc1ccc(-c2nc3ccccc3s2)cc1O	CYP2C9 inh 71.9
O=C(Nc1ccn(Cc2ccccc2F)n1)c1ccc(COc2ccccc2Cl)cc1	CYP2C9 inh 85.6, CYP2C19 inh 79.0
CC(Sc1ccc2c(c1)OCCO2)C(=O)Nc1ccc2c(c1)OCO2 (stereo not drawn)	CYP2C9 inh 90, CYP2C19 inh 100
Cc1cc(C)c(C(=O)CSc2n[nH]c(=O)n2C2CC2)cc1C	CYP2C9 inh 77, CYP2C19 inh 52
CCOC(=O)C1C(=O)C(C(=O)OCC)C(c2cccnc2)NC1c1cccnc1 (stereo not drawn)	none
O=C(COc1ccc(Cl)cc1)Nc1cnn(Cc2c(Cl)cccc2Cl)c1	none
O=C(c1ccc(C(=O)N2CCCc3ccccc32)s1)N1CCCc2ccccc21	CYP2C19 inh 50
COc1ccc(S(=O)(=O)NCCC(=O)NCc2cccs2)cc1	none
CCCn1cc(SCC(=O)NCc2ccco2)c2ccccc21	CYP2C19 inh 51.5
CCNC(=O)C1(c2ccccc2)CCCC1	none
O=C(COC(=O)CCS(=O)(=O)c1ccc(Cl)cc1)Nc1ncc(Cl)cc1Cl	CYP2C19 inh 51
COc1ccc(/C=N/O)cc1COc1ccc(NC(C)=O)cc1	none (no result: CYP2C9 inh, CYP2C19 inh, CYP2C19 act, CYP2C9 act)
Cc1cccc(C)c1NC(=O)CSc1nc(COc2ccccc2)nc2ccccc12	CYP2C9 inh 90, CYP2C19 inh 66
C=C(C)COc1ccc(-c2[nH]ncc2Oc2ccccc2OCC)c(O)c1	CYP2C9 inh 100, CYP2C19 inh 96
Cc1cc(C)nc(SCc2nnc(SCC(=O)Nc3ccc(C)c(C)c3)o2)n1	CYP2C9 inh 74.3, CYP2C19 inh 87.9
CCOC(=O)NC1CCS(=O)(=O)C1 (stereo not drawn)	none
Cc1nnc(NC(=O)c2oc3cc(C)c(C)cc3c2C)s1	none
Cc1ccc(NC(=O)C2(N(C(=O)Cn3nnnc3N)c3ccc(C)cc3)CCCCC2)cc1	none (no result: EphB4 antag)
Cc1ccc(CNC(=O)c2oc3ccc(S(=O)(=O)N4CCOCC4)cc3c2C)cc1	none
O=c1c2c([nH]c3ccccc13)CCCC2	CYP2C9 act 2.4
CC(C)c1ccc(C2C3CSCC=C3C(C#N)=C(N)C2(C#N)C#N)cc1 (stereo not drawn)	CYP2C9 inh 100, CYP2C19 inh 67
COc1ccc2c(c1)C1(Nc3ccccc3-c3nc4ccccc4n31)C(=O)N2 (stereo not drawn)	none
COc1ccc(-c2noc(CSc3nc4ccccc4c(=O)n3-c3ccccc3)n2)cc1	none
CC(C)c1nnc(NC(=O)c2sc3ccccc3c2Cl)s1	none
O=C(CSc1nnc(-c2cccs2)n1-c1ccccc1)NCc1ccc2c(c1)OCO2	CYP2C9 inh 92, CYP2C19 inh 68
COc1cc(CNCc2cccs2)ccc1OCC(N)=O	none
CCOC(=O)C1=C(O)/C(=C\c2cccc(OC)c2)N=C1C	CYP2C19 inh 65
O=S(=O)(c1ccccc1)c1cnc(-c2cccnc2)nc1-c1ccccc1	none
C=CCn1c(=O)c2c(nc3n2CCS3)n(C)c1=O	none

Source: PubChem BioAssay
